Most compounds without a hit are left out; they make up all but 3.1% or so of the library.
PAX8 inh HTS: lowers PAX8-driven luciferase in RMG-I cells | RMG-I TPO-luciferase reporter, SteadyGlo, 24 h | inhibition, % at 12.6 µM | 360,000 tested, 1.2% active | AID 652154;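 active = mean replicate inhibition at least 60% with every replicate also reaching 60%; inconclusive = only one of the two criteria is met; inactive = mean below 60% and not all replicates reaching 60%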;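 note: luciferase light reporting Pax8 driven TPO promoter activity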
LMP1 NFkB inh: reduces LMP1-driven NF-kappaB luciferase signal; LMP1-induced NF-kappaB luciferase reporter cells, luminescence; inhibition, % at 12.5 µM; 350,000 tested, 0.69% active; in the data active = inhibition above about 41%; inconclusive = no clear call, values can overlap the other calls
LGR2 antag: Drosophila LGR2 receptor signaling inhibition. AID 720647. 380,000 tested, 0.35% active. inhibition, % at 9.99 µM. HEK293 LGR2, CRE-luciferase, bursicon-stimulated, 4 h;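 active = drop in luminescence signal, shown as inhibition above about 50% in the replicate tests, limit read from the data, passing the limit was not always enough; inconclusive = probably only some replicates passing the limit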;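 note: agonist challenge used bursicon conditioned medium at about half maximal strength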
EWS-Fli inh: inhibitors of EWS/Fli oncoprotein transcriptional activity; A673 NR0B1-luciferase reporter, viability-normalised; inhibition, % at 12.6 µM; 350,000 tested, 0.67% active; AID 651661;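 active = mean inhibition of at least 50% after viability correction, with every replicate also passing that limit; inconclusive = mean reaches 50% but only one of two replicates passes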;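 note: firefly luciferase signal divided by Alamar Blue viability fluorescence both relative to DMSO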
TROY NFkB inh: blocks TROY-dependent signaling in reporter cells; Q293 LMP1-TROYcd NF-kB luciferase reporter, 4 h; inhibition, % at 10 µM; 360,000 tested, 0.98% active;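 active = compounds whose plate-normalised and pattern-corrected inhibition of the luciferase reporter signal at the single screening dose is 50% or more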
TWEAK Fn14 block: TWEAK-Fn14 signaling inhibition. TWEAK-stimulated Fn14 reporter cells, luciferase luminescence, 8 h. AID 1159606. inhibition, % at 10 µM. 360,000 tested, 2% active; in the data active = inhibition above about 50%
A number is an active result; – = inactive; ? = inconclusive; · = not tested or not shown; ! = not confirmed by another sample.

SMILES	PAX8 inh HTS	LMP1 NFkB inh	LGR2 antag	EWS-Fli inh	TROY NFkB inh	TWEAK Fn14 block
NC(=O)C1CCN(c2ccc3c(c2)S(=O)(=O)c2ccccc2C3=O)CC1	–	–	–	–	63	–
O=C1Cc2c([nH]c3ccc(Br)cc23)-c2ccccc2N1	·	–	–	–	–	79.3
Cc1cc2c(=O)n(Cc3ccco3)c(SCC(=O)c3ccc(Cl)s3)nc2s1	·	–	·	·	–	54
O=C(NCCN1C(=O)S/C(=C\c2ccc(Cl)c([N+](=O)[O-])c2)C1=O)C1=COCCO1	70	–	–	–	57	64
CCS(=O)(=O)N1CCCCN2[C@@H](CO)[C@@H](c3ccc(-c4ccc(C(=O)N(C)C)cc4)cc3)[C@@H]2C1	–	·	–	–	·	·
Cc1ccc(N2C(=O)c3ccccc3[C@](C)(C(=O)O)[C@@H]2c2ccc(CO)cc2)nc1	–	·	·	–	·	·
CCCC#Cc1ccc2c(c1)O[C@H](CN(C)Cc1ccccc1)[C@@H](C)CN([C@H](C)CO)S2(=O)=O	80	·	–	–	·	·
C#CCN(C[C@@H]1[C@@H](OC(=O)NC2CCCC2)[C@@H](OC(=O)NC2CCCC2)CN(C(=O)OC(C)C)N1C(=O)OC(C)C)S(=O)(=O)c1ccc(C)cc1	79	–	–	–	–	–
Oc1ccccc1/C=N/NC(=S)NCCc1ccccc1	–	–	–	–	–	93
COc1cc(/C=C2\NC(=S)NC2=O)ccc1OCc1cccc(C(=O)O)c1	–	–	–	–	–	–
CC(C)(C)c1ccc(/C=C/C(=O)c2ccc(NC3=NCCCS3)cc2)cc1	–	–	–	–	–	61
COc1cccc(C=C(C(C)=O)C(=O)c2ccccc2)c1	–	·	–	–	–	51
CCc1cc2c(=O)oc(-c3ccc(F)cc3)nc2s1	–	–	·	–	–	54
C[C@H](CO)N1C[C@H](C)[C@@H](CN(C)Cc2ccc(C(F)(F)F)cc2)OCCCC[C@H](C)Oc2ccc(NC(=O)Nc3ccc4c(c3)OCO4)cc2C1=O	–	·	–	–	·	·
c1ccc(-c2cn3c4c(sc3n2)CCCC4)cc1	–	50	74	54	72	89
O=C(C[C@H]1C=C[C@@H](NC(=O)CC2CC2)[C@@H](CO)O1)NCc1ccccc1	·	·	–	–	·	·
Cc1cc(C(=O)COc2cccnc2[N+](=O)[O-])c(C)n1Cc1cccs1	–	–	–	–	–	–
CCCCCCc1cc2cc(-c3nnc(-c4ccccc4O)o3)c(=O)oc2cc1O	·	–	·	·	–	55
O=C(CSc1nnc(-c2ccccc2)n1Cc1ccccc1)NNC(=O)c1ccccc1O	–	–	–	79	–	–
C[C@@H]1CN([C@@H](C)CO)C(=O)c2cc(-c3cccnc3)cnc2O[C@H]1CN(C)C(=O)Nc1ccc(C(F)(F)F)cc1	·	·	–	–	·	·
COc1ccccc1-c1cc(NC=O)c2ncc(-c3ccc(F)cc3)n2c1	–	·	–	–	–	55
Cc1ccc(C)c(S(=O)(=O)N2CCN(C(=O)c3cc(-c4cccs4)nn3-c3ccccc3)CC2)c1	–	–	–	–	–	64
C[C@H](O)C#Cc1ccc2c(c1)O[C@@H](CN(C)CC1CC1)[C@H](C)CN([C@@H](C)CO)S2(=O)=O	·	·	–	–	·	·
Cn1c(=O)[nH]c(=O)c2c1nc([N+](=O)[O-])n2Cc1ccccc1	101	95	?	–	–	73
CC1CC(C)CN(c2ncnc3c2cnn3-c2ccc(Cl)cc2)C1 (stereo unspecified)	–	–	–	–	78	77
SMILES	PAX8 inh HTS	LMP1 NFkB inh	LGR2 antag	EWS-Fli inh	TROY NFkB inh	TWEAK Fn14 block
C[C@@H]1CN([C@H](C)CO)C(=O)c2cc(NS(=O)(=O)c3cccs3)ccc2O[C@@H](C)CCCCO[C@H]1CN(C)S(=O)(=O)c1ccccc1	–	·	–	–	·	·
C[C@@H]1CN([C@H](C)CO)C(=O)c2cc(-c3cccnc3)cnc2O[C@H]1CN(C)C(=O)C1CCCCC1	·	·	–	–	·	·
COc1ccc(-c2c(-c3ccccc3)c(C(=O)C(=O)NCCCN(C)C)n3ccc4cc(OC)c(OC)cc4c23)cc1OC	–	–	–	85.7	–	–
O=C(c1ccccc1)N1CCN(c2ccc([N+](=O)[O-])c(NCc3cccnc3)c2)CC1	–	–	–	–	–	–
O=C1c2cc([N+](=O)[O-])ccc2-c2cc(Cl)c(NC(=O)C(F)(F)F)cc21	·	–	–	–	–	–
c1ccc(-c2cc(CN3[C@@H]4CNC[C@H]3C4c3ccc(-c4ccncc4)cc3)no2)cc1 (stereo partly specified)	–	·	–	–	·	·
N#Cc1cc(-c2ccccc2)[nH]c1-c1nccc2ccccc12	–	–	–	–	–	56

Bioassay records as filed in PubChem BioAssay.
